# TbREL1 inh: TbREL1 inhibition, primary screen; actives 0.49% (n = 89,000); P86926; TbREL1 RNA ligation, FRET fluorescence; inhibition, % at 9.66 µM;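 active = inhibition above the mean inhibition across all screened compounds plus 3 SD, cut at about 11% in these data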;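 note: 0% = plate median of test wells and 100% = NSC42067 control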
# Target sequence (P86926 whole entry, looked up): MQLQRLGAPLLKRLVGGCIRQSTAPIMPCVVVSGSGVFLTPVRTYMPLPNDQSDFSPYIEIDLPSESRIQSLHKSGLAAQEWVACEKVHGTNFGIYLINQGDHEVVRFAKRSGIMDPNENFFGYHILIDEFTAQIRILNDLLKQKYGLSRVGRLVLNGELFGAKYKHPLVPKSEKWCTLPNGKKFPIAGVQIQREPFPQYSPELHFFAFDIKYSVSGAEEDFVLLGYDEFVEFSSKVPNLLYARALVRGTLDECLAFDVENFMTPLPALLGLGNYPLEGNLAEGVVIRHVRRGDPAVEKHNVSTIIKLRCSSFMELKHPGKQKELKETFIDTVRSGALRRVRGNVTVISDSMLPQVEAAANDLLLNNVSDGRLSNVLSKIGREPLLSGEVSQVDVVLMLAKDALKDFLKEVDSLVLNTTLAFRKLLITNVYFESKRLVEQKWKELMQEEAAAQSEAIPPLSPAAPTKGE
# TbREL1 conf: TbREL1 inhibition, confirmation; shares compounds with TbREL1 inh; TbREL1 RNA ligation, FRET fluorescence; inhibition, % at 9.66 µM; actives 37% (n = 390); AID 1117282;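 active = mean inhibition across replicates above a set limit taken from the earlier primary screen, cut at about 11% in these data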;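 note: 0% = REL1 with substrate and DMSO and 100% = REL1 plus control inhibitor NSC42067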
# * = called active by the depositor; ! = a repeat was not active. This is one part of a sample in which hits are shown more often than they occur.
SMILES,TbREL1 inh,others
COC[C@H]1CCCN1c1cccc2c1S(=O)(=O)N1CC[C@@H](C1)O2,-1,
O=C(Nc1nnc(SCc2cccc(F)c2)s1)c1ccco1,14*,TbREL1 conf=-1
C=CCNCCOCCOc1ccc(Cl)cc1C(C)(C)C,16*,TbREL1 conf=19*
Cc1ccc(NC(=O)Cc2cccc(OC(F)(F)F)c2)c(S(=O)(=O)N2CCOCC2)c1,-4,
Clc1ccc(CN2CCN(N=Cc3cccc(OCc4ccccc4)c3)CC2)cc1,-1,
COc1cc2c(cc1OC)C(c1ccc(-c3ccc(Cl)cc3Cl)o1)=NCC2,6,
CCCCNC(=O)C1CCCN1C(=O)Nc1cccc(C)c1 (stereo unspecified),5,
Cc1ccc(OCCn2c(=O)sc3ccccc32)cc1,3,
O=C(Nc1ccccc1)Nc1c(-c2ccc(F)cc2)nc2ncccn12,-1,
Cc1occc1-c1nnc(SCC(=O)N[C@@H]2CCc3ccccc32)n1-c1ccccc1,-4,
Cc1ccc(S(=O)(=O)N2CCN(CC(=O)NC(C)c3ccccc3)CC2)cc1 (stereo unspecified),2,
COC(=O)[C@]12CCCCC=C1N(Cc1ccc(Cl)cc1Cl)C(=O)[C@H](CC(=O)N1CCSCC1)C2,-3,
Clc1ccc(OCCCNCc2ccccc2)c(Br)c1,2,
CN(C(=O)COC(=O)c1cc([N+](=O)[O-])ccc1N1CCOCC1)C1CCCCC1,-2,
C[C@H]1[C@H](N(Cc2ccccc2)Cc2ccccc2)CC[C@@]23CCCN2C(=O)CCC[C@@H]13,-2,
C[C@H]1C(c2ccccc2F)O[C@]2(C[C@H](O)c3ccccc3O2)C[C@@H]1O (stereo partly specified),-1,
O=C(O)c1ccc2c(c1)C1C=CCC1C(c1ccncc1)N2 (stereo unspecified),2,
C[c-]1[c-](C)[c-](C)[c-](C)[c-]1C.[Fe].c1cc2nccc(N3CCCC3)[c-]2c1 (stereo unspecified),14*,TbREL1 conf=16*!
COc1ccc(/C=C/C(=O)OCC(=O)c2ccc3c(c2)NC(=O)CO3)c(OC)c1,1,
Cc1cccc(C(=O)Oc2ccc(/C=N/NC(=O)c3ccc(O)cc3)cc2)c1,-4,
COCc1cc(N2CCNC[C@H]2C)ccc1N1CCS(=O)(=O)CC1,4,
O=C(NCc1ccccc1)OCCN1CCN(Cc2ccccc2)CCC1=O,-3,
CCCCN(C)C(=O)c1cn(C(C)c2ccccc2)nn1 (stereo unspecified),0,
CN(C)CCN(C(=O)c1ccc2c(c1)CCCC2)c1nc2c(F)cccc2s1,2,
COC(=O)C1=C(C)N(Cc2cccc(C(F)(F)F)c2)C(=NCc2ccc(C(F)(F)F)cc2)NC1c1ccc(C(F)(F)F)cc1 (stereo unspecified),8,
SMILES,TbREL1 inh,others
O=S(=O)(CC1NCCc2ccccc21)NCc1ccc(F)cc1 (stereo unspecified),3,
C/C(=N\NC(=O)C1CC1)c1ccc(OC(F)F)cc1,16*,TbREL1 conf=4
O=C(C1CCN(CCCc2ccccc2)CC1)N1CCCCC1,12*,TbREL1 conf=2
O=C(CN1C(=O)NC(CCc2ccccc2)C1=O)Nc1ccccc1C(F)(F)F (stereo unspecified),1,
Fc1ccc(NC(=S)Nc2ccc3nccnc3c2)cc1,13*,TbREL1 conf=4
CCN1C(=O)N[C@@H](c2cccc(C(F)(F)F)c2)C(C(=O)OC)=C1C,1,
CCC(c1nnnn1-c1ccc2c(c1)OCCO2)N1CCN(C(=O)C2CCCO2)CC1 (stereo unspecified),0,
Cc1cc(-c2n[nH]c(=S)n2N=Cc2ccc(OCc3ccccc3)cc2)n[nH]1,-2,
C=CCNc1nc(NCc2cccc(OC)c2)c2sc(-c3ccccc3)cc2n1,2,
O=c1cc(CN2CCc3ccccc32)nc2sccn12,15*,TbREL1 conf=22*
COC(=O)C1=C(C)N(Cc2ccccc2)C(=S)N[C@H]1c1cccc(C(F)(F)F)c1,-6,
N#Cc1cccc(OCCCN2CCC(C(O)(c3ccccc3)c3ccccc3)CC2)c1,15*,TbREL1 conf=7
C=CCN=C1NC(c2ccc(C(F)(F)F)cc2)C(C(=O)OC)=C(C)N1Cc1ccccc1C(F)(F)F (stereo unspecified),10,
O=C(N/N=C/c1cccc(OC(=O)c2cccc(Br)c2)c1)c1cccnc1,1,
COC(=O)C1=C(C)N(Cc2ccccc2C(F)(F)F)C(=NCC2CC2)NC1c1ccc(C(F)(F)F)cc1 (stereo unspecified),10,
O=C(O)c1ccc(S(=O)(=O)c2ccc3c(c2)C(=O)N(NC(=O)c2ccc(O)cc2)C3=O)cc1,12*,TbREL1 conf=2
O=C(O)c1ccccc1-c1ccc(/C=C/c2cc(C(F)(F)F)[nH]c(=O)n2)o1,-15,
O=C(O)CCC(=O)Nc1cccc2cccnc12,11*,TbREL1 conf=5
O=C(O)CCc1ccc(-c2ccc(F)cc2)n1CCC(=O)O,34*,TbREL1 conf=1
CCN1C(=NCc2ccco2)N[C@@H](c2cccc(C(F)(F)F)c2)C(C(=O)OC)=C1C,4,
COc1ccc(S(=O)(=O)N2CCN(CC(O)CN3CCOCC3)CC2)cc1 (stereo unspecified),3,
COc1cc(-c2oc3cc(O)cc(O)c3c(=O)c2O[C@@H]2O[C@H](COC3O[C@@H](C)[C@H](O)[C@@H](O)[C@H]3O)[C@@H](O)[C@H](O)[C@H]2O)ccc1O (stereo partly specified),-4,
Cc1cnc(NC(=O)c2ccco2)s1,6,
CCOC(=O)C1CCN(C(=O)C(CCSC)NC(=O)COc2ccccc2)CC1 (stereo unspecified),-6,
Cc1nc(S/C(=C/c2ccc(-c3ccc(C(=O)O)cc3)o2)C(=O)O)n[nH]1,21*,TbREL1 conf=17*
SMILES,TbREL1 inh,others
O=S1(=O)CC(N2CCSCC2)CN1Cc1cn(Cc2cccc(C(F)(F)F)c2)nn1 (stereo unspecified),0,
S=C(Nc1cc(Cl)cc(Cl)c1)NC(c1ccccc1)c1ccccc1,6,
Cc1cc(N2CCOc3ccccc32)nc2ccccc12,8,
CC(C)(C)OC(=O)NCCc1ccccc1/C=C/S(=O)(=O)NC1CCCC1,9,
CCN1C(=NCCOC)N[C@@H](c2cccc(C(F)(F)F)c2)C(C(=O)OC)=C1C,6,
O=C(NCCc1cccc(F)c1)c1cc2ccccn2n1,-2,
CCOC(=O)Cc1nc(N2CCCN(C(C)=O)CC2)c2c(C)c(C(=O)OCC)sc2n1,1,
CCCCNCc1cc(Br)c(OCC(=O)NCc2ccccc2)c(OC)c1,3,
COCCNCCOCCOc1ccc(Cl)c(C)c1,6,
CCCCNS(=O)(=O)CC1NCCc2ccccc21 (stereo unspecified),9,
Nc1nnc(SCCN2C(=O)c3ccccc3C2=O)s1,11*,TbREL1 conf=3
CCN(CC)C(=O)CSc1nnc(-c2cccs2)o1,1,
COCCN(C(=O)/C=C/c1ccccc1)c1c(N)n(Cc2ccccc2)c(=O)[nH]c1=O,2,
O=C(c1cc2cc([N+](=O)[O-])ccc2s1)N1CCCCC1,12*,TbREL1 conf=1
O=C(CCNc1ccc(Cl)cc1)c1cccs1,-3,
O=C(Cc1cccs1)N/N=C/c1ccccn1,3,

# Screening results: PubChem BioAssay, The Scripps Research Institute Molecular Screening Center
